# A selection: hits, their analogues and other compounds. The true share with any hit is near 6.1%.
# HepG2 tox: counter-screen for TGF-b inhibitors: cytotoxicity in HepG2 cells | HepG2 CAGA-GFP viability, ATP luminescence, 18 h | Potency, µM (titrated, usually from 46.1 µM), for the others: at the highest dose activity change, negative = cytotoxicity, hits mostly cytotoxic | 410,000 compounds, 0.76% hits | AID 588856
#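 CellTiter-Glo luminescence gave cytotoxicity after 18 hours at 37 degrees C. The cells were HepG2 CAGA-GFP in 1% FBS DMEM, stimulated with 500 pg/mL TGF-beta after compound addition. %Activity was normalised to no-cell wells (complete cell-killing) and DMSO (no toxicity), and curves were fitted and classified.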
# VP16 counter: counter-screen for ROR gamma inhibitors: Gal4-VP16 reporter; AID 2546; Potency, µM (doses to about 53.6 µM), for the others: top-dose activity, negative = inhibition, usual class: inhibitors; 310,000 compounds, 3.5% hits; Drosophila S2 Gal4-VP16 UAS-luciferase, luminescence, 20 h;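 further: Gal4-VP16 expression switched on by copper sulfate through the metallothionein promoter; on the % scale 0 is the no-effect control and ±100 the full control effect; nearly all actives have a fitted effect of over 50% in size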
# TGFb SMAD3 inh: inhibitors of TGF-b signaling | HepG2 CAGA-GFP TGF-b/SMAD3 reporter, GFP fluorescence, 18 h; TGF-beta stimulated, 500 pg/mL final | Potency, µM (series often up to 46.1 µM), for inactives: top-dose activity, negative = inhibition, actives largely listed as inhibitors | 410,000 compounds, 1.2% hits | AID 588855; further: on the % scale 0 is the no-effect control and ±100 the full control effect; nearly all actives have a fitted effect of over 65% in size
#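 Per well, imaged GFP fluorescence of HEPG2 CAGA-GFP cells gives the signal; cells get compound, then TGF-beta (500 pg/mL final), 18 h at 37 degrees C; %Activity versus -TGF-beta and +DMSO controls.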
# ATXN2 expr inh: ATXN2 expression inhibition. HEK-293 ATXN2-luciferase reporter, luminescence, 24 h. 360,000 compounds, 0.72% hits. AID 1745845. Potency, µM (doses to about 57 µM), for the others: at the highest dose activity change, negative = inhibition, actives largely listed as inhibitors; further: on the % scale 0 is the no-effect control and ±100 the full control effect; nearly all actives have a fitted effect of over 55% in size
#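 qHTS (up to 57 uM final) was run with 24 h compound exposure of reporter cells at 37 °C. Each well was multiplexed: SteadyGlo luminescence measured ATXN2-luciferase expression after a fluorogenic Gly-Phe-AFC viability readout (25 uM final).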
# RORgamma inh: inhibitors of mouse ROR gamma transcriptional activity; Potency, µM (titrated, usually from 53.6 µM), for inactives: at the highest dose activity change, negative = inhibition, most hits filed as inhibitors; AID 2551; 310,000 compounds, 5.4% hits; Drosophila S2 Gal4-RORgamma UAS-luciferase reporter, 20 h; further: on the % scale 0 is the no-effect control and ±100 the full control effect; nearly all actives have a fitted effect of over 60% in size
# Target sequence (P51450 whole entry, looked up, the tested form may be a part): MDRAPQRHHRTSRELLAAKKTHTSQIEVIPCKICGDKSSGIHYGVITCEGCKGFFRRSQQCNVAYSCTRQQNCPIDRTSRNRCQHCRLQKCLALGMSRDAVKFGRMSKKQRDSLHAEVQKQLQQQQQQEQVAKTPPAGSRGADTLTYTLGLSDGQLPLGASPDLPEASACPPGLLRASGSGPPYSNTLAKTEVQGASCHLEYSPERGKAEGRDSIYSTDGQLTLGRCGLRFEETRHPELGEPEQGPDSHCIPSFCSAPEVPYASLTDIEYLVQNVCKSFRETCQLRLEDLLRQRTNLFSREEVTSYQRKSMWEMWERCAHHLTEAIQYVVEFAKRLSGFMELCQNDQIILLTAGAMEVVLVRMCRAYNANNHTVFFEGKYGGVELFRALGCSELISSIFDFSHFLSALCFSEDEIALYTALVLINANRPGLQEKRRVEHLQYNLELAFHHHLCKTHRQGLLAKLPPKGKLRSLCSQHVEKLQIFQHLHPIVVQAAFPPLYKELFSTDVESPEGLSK
#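 Using a luciferase readout, inhibitors were identified by reduced reporter activity in Drosophila cells coexpressing a copper-inducible Gal4–ROR gamma fusion and UAS-driven Photinus luciferase, incubated 20 hr after 700 uM copper sulfate.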
# ATXN viability: cell viability loss in ATXN counter-screen; 400,000 compounds, 0.49% hits; S2 cells (HEK-293 line with an ATXN2-luciferase reporter) viability, CellTiter-Fluor protease fluorescence, 24 h; Potency, µM (titrated, usually from 56.7 µM), hits mostly cytotoxic; further: nearly all actives have a fitted effect of over 40% in size
# Numbers without * were called inactive; i = inactive; ? = inconclusive; nt = no result given; [ ] = remark or other dose. The call rests on the fitted dose curve; in most records, active means well fitted curve in the direction sought with a large enough effect; inconclusive means small, poorly fitted or top-dose-only effect, or another doubt; inactive means no such curve, though single readings can be large; an effect the other way counts as inactive or inconclusive. Potency means the concentration at half of the fitted maximal effect.
SMILES,HepG2 tox,VP16 counter,TGFb SMAD3 inh,ATXN2 expr inh,RORgamma inh,ATXN viability
O=C1CCCCc2sc(Br)c([N+](=O)[O-])c2N1,1%,?,-26%,22%,11µM*,i
CC(C)(C)C(=O)NCCc1nc2ccccc2n1CCCCOc1ccc(Cl)cc1,-95%,nt,?,?,nt,?
Cc1nc2ccccc2n1-c1ccccc1,-2%,-12%,-2%,3%,0%,i
CCCn1nnnc1NC(=O)CSc1ccc(Cl)cc1,-18%,2.2µM*,1%,-21%,0.89µM*,i
Cc1nc(NC(=O)c2ccccc2)sc1C,16µM*,-16%,9%,nt,?,i
CC(C)=CCc1c(O)cc2oc(C)cc(=O)c2c1O,nt,-19%,nt,nt,45%,nt
CCN(CC)C(=O)COc1ccc(/C(C)=N/Nc2ncc(Cl)cc2Cl)cc1,-20%,?,?,5%,6.3µM*,i
O=C(c1ccccc1)N1N=C(c2ccccc2)CC1(O)C(F)(F)F (centres undefined),-7%,-18%,-8%,nt,-24%,nt
CCC(CC)NC(=O)c1oc2ccccc2c1COc1ccccc1,-8%,28µM*,-12%,-1%,?,i
Cc1ccccc1-c1ccc2ncnc(-n3ccnc3)c2c1,nt,13µM*,nt,nt,11µM*,nt
CC1(C)Cc2c(sc3nc(-c4ccccc4)n(N)c(=O)c23)CO1,-28%,-2%,-15%,19%,-15%,i
Cc1ccc2nccnc2c1,5.6µM*,nt,8.9µM*,nt,nt,nt
C/C(=N\NC(=O)c1ccccc1Cl)c1ccccn1,-14%,2.8µM*,?,nt,1.3µM*,?
O=C(CN1Cc2ccccc2OC(c2ccsc2)C1)NCC1OCCc2ccccc21 (centres undefined),nt,nt,nt,nt,nt,i
O=C(NCCc1ccccc1Cl)c1ccc(Cn2c(=O)c3cccn3c3cccnc32)cc1,10µM*,nt,?,nt,nt,nt
CSc1ccc(CCNC(=O)C2CCCN(S(=O)(=O)N(C)c3ccc(F)cc3)C2)cc1 (centres undefined),-30%,nt,?,nt,nt,nt
CCCCNC(=S)Nc1cccc2cnccc12,-22%,-4%,-11%,-16%,-37%,i
O[C@H]1C[C@H](c2ccc(Cl)cc2)N(Cc2cccs2)C[C@@H]1n1cc(-c2ccc(F)cc2)nn1,-113%,nt,?,32µM*,nt,nt
FC(F)(F)c1cnc(-c2cc3c(c(OCC4CCCO4)c2)OCCN(Cc2cccn2-c2nccs2)C3)c(Cl)c1 (centres undefined),nt,nt,nt,nt,nt,i
CCN(CC)CCCOc1cc2nc(N3CCCN(C)CC3)nc(NC3CCN(C)CC3)c2cc1OC,-26%,nt,?,nt,nt,nt
C/C(=N\NC(=S)NC1CCCCC1)c1ccc(C#N)cc1,-2%,2µM*,8%,-11%,2.2µM*,?
O=C(NCCc1ccccc1)C1(c2cccs2)CCOCC1,0%,nt,0%,14%,nt,i
Cn1c(SCc2ccccc2)nnc1C1CCCN(Cc2cccc3ncccc23)C1 (centres undefined),nt,nt,nt,nt,nt,i
Cc1ccc(C(=O)Nc2ccc3ccccc3n2)cc1,-33%,?,-9%,47%,?,i
Cc1cccc(C(=O)Nc2nnc(-c3ccncc3)o2)c1,-17%,2.8µM*,-2%,-9%,3.2µM*,i
SMILES,HepG2 tox,VP16 counter,TGFb SMAD3 inh,ATXN2 expr inh,RORgamma inh,ATXN viability
O=C(NNC(=O)c1ccccc1OCc1ccccc1Cl)c1csc(N2CCOCC2)n1,-46%,?,?,?,13µM*,?
COc1cc(C(=O)OCCN2CCOCC2)cc(OC)c1OC,-45%,-2%,2%,-1%,-6%,i
CCCCC[C@H](C)N1C[C@@H](COCc2ccccc2)Oc2cc(N3CC[C@@H](O)C3)ccc2S1(=O)=O,nt,nt,nt,-1%,nt,?
CC(NC(=O)CCCC1=NS(=O)(=O)c2ccccc2N1)c1ccccc1 (centres undefined),-1%,nt,?,-10%,nt,i
O=C(O)CC1c2ccccc2CCN1C(=O)Nc1cc(Cl)ccc1Cl (centres undefined),10%,nt,29%,nt,nt,nt
Cc1cc(OC(C)C(=O)N2CCN(CCc3ccccn3)CC2)ccc1Cl (centres undefined),8%,nt,0%,0%,nt,i
O=C(CSc1n[nH]c(-c2ccc(F)cc2)n1)N1CCN(c2ccc(F)cc2)CC1,-1%,nt,-1%,nt,nt,nt
CCC(=O)N1CCc2cc(S(=O)(=O)CCC(=O)Nc3cc(Cl)ccc3OC)ccc21,-9%,nt,?,0%,nt,i
CCOc1ccc(-c2nnc(NC(=O)c3ccc(OCC(C)C)c(OC)c3)o2)cc1,-7%,0.025µM*,0%,-33%,0.028µM*,?
CC(C)CC1NC(=S)N(C2CCCCC2)C1=O (centres undefined),-9%,?,-3%,-13%,?,i
CCOC(=O)c1ccc(CN(Cc2ccc(F)cc2)S(=O)(=O)c2ccc(F)c(C(=O)Nc3c(C)cccc3C)c2)cc1,2%,nt,4%,nt,nt,nt
CC(C)(C)c1ccc(C(=O)O/N=C(\N)c2ccccn2)cc1,1%,5µM*,8%,?,0.16µM*,i
Cn1ncc2c(NNC(=O)c3ccc(Cl)c(Cl)c3)ncnc21,-4%,1.1µM*,1%,2%,0.32µM*,i
CC(C)(C)n1ncc2c(=O)n(Cc3ccc(OC(F)(F)F)cc3)cnc21,-43%,nt,-21%,nt,nt,nt
Cc1nnsc1C(=O)NC1CCCc2c1cnn2-c1ccccc1F (centres undefined),-66%,10µM*,7%,-29%,17%,i
COC(=O)C1=C(C)N(Cc2ccccc2)C(=NCc2cccc(C(F)(F)F)c2)N[C@H]1c1cccc(C(F)(F)F)c1,18µM*,?,10µM*,28µM*,?,18µM*
S=C(Nc1ccc(Oc2ccccc2)cc1)N1CCN(c2ccccn2)CC1,-1%,?,?,nt,11µM*,i
COc1ccc(CCNC(=S)NC(=O)c2ccccc2)cc1OC,-8%,7.1µM*,-22%,0%,4.5µM*,i
CCCCC(=O)NC(=S)Nc1cccc(NC(=O)c2ccco2)c1,-23%,16µM*,?,-5%,?,i
Cc1ccc(NC(=O)/C(Cl)=C/c2ccccc2)cc1C,-7%,?,10%,108%,10µM*,i

# Assay outcomes as filed in PubChem.
